SARS PLpro yeast = inhibitors of SARS-CoV papain-like protease in yeast; S. cerevisiae expressing SARS-CoV PLpro, growth rescue; Potency, µM (top dose mostly 32.9 µM), without a hit: top-dose activity, positive = growth rescue, usual class: activators; 330,000 tested, 0.19% active; AID 485353; also: 0% is about no effect; nearly all actives have a fitted effect of over 55% in size
NS1 function inh = inhibitors of influenza NS1 protein function | Potency, µM (series often up to 46.1 µM), without a hit: at the top dose activity, positive = more growth | 270,000 tested, 0.4% active; also: actives are rising curves; nearly all actives have a fitted effect of over 50% in size
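Recovery from NS1-induced slow growth read by OD600 in budding yeast switched to galactose assay medium (pH 6.0, -URA) at 1:100 dilution. Compound 23 nl per well; the matching strain lacking NS1 serves as control.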
Pf growth 96h = P. falciparum growth inhibition at 96 hours; P. falciparum luciferase reporter growth, 96 h; Potency, µM (highest dose often 28.7 µM), without a hit: top-dose activity change, negative = inhibition, usual class: inhibitors; 320,000 tested, 6.9% active; AID 504834; active = well fitted inhibition curve with a large enough effect; inconclusive = small, poorly fitted or top-dose-only effect, or another doubt; inactive = no such curve, though single readings can be large or run the other way; also: % is scaled to controls: 0 for no effect and ±100 for the full control effect
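Two parasite generations (96 h, 37 C, 5% CO2) of compound exposure in infected erythrocytes (0.05% parasitemia, 2% hematocrit). Luciferase-reporter P. falciparum; decreased luminescence indicates inhibited growth, aimed at apicoplast-acting delayed death.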
Pf growth 48h = inhibits P. falciparum growth in the first generation, 48 h; P. falciparum luciferase growth in erythrocytes, 48 h; Potency, µM (top dose mostly 28.7 µM), for the others: top-dose activity change, negative = inhibition, most hits filed as inhibitors; 310,000 tested, 5.9% active; active = well fitted inhibition curve with a large enough effect; inconclusive = small, poorly fitted or top-dose-only effect, or another doubt; inactive = no such curve, though single readings can be large or run the other way; also: % is scaled to controls: 0 for no effect and ±100 for the full control effect
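Here the parasites carry a stable luciferase gene and grow inside erythrocytes in Albumax-based RPMI medium with compound for one erythrocytic cycle. Activity is scored as loss of luminescent signal.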
* hit, by the source's call; i = inactive; ? = inconclusive; nt = not tested or not shown; ! = not confirmed by another sample; [ ] = remark or other dose. Sampled rows, rich in hits. Any-hit rate of the full collection: about 10%. Unless noted, calls follow the shape of the full dose curve. Potency is read from the fitted curve at half-maximal effect.

SMILES | SARS PLpro yeast | NS1 function inh | Pf growth 96h | Pf growth 48h
Cc1ccc(C(=O)NCC(=O)OCC(=O)Nc2ccc3[nH]c(=O)[nH]c3c2)cc1 | 0% | nt | 35% | -6%
c1ccc(CNc2nc(-c3cccnc3)nc3ccccc23)cc1 | -5% | -40% | 8.3µM* | 9.3µM*
CN(C(=O)COc1ccc(Cl)cc1Cl)c1nnc(C23CC4CC(CC(C4)C2)C3)s1 | 0% | 7% | 13µM* | ?
CCN(Cc1ccccc1)C(=O)c1ccc(CNS(=O)(=O)c2ccc(C)cc2)cc1 | 11% | -14% | -13% | ?
C[C@@H](CN1CCC(Cc2ccccc2)CC1)[C@@H](O)c1ccc(O)cc1 | nt | -10% | -14% | ?
CCOC(=O)N1CCN(C(=O)C2CCC(=O)N(Cc3ccc(Cl)cc3)C2)CC1 (configuration not stated) | 4% | 22% | -3% | -4%
CN(Cc1nc2ccccc2n1C)S(C)(=O)=O | 5% | -4% | i | 38%
Cc1oc(-c2ccc(Cl)cc2)cc1-c1nn2c(-c3ccoc3C)nnc2s1 | -4% | 10µM* | ? | ?
CSc1ccccc1NC(=S)NCc1ccc(Cl)cc1 | 15% | -17% | ? | -5%
NC(=O)c1ccc([N+](=O)[O-])cc1Cl | nt | nt | 11µM* | ?
CC(C)c1ccc(NC(=O)c2cc(S(=O)(=O)NCC3COc4ccccc4O3)ccc2F)cc1 (configuration not stated) | -37% | -1% | 2.9µM* | ?
COc1cccc(-c2ncc3ccccc3c2COC(=O)CCCC(=O)O)c1 | 1% | nt | ? | 11%
C=CCSc1nnc(CNC(=O)c2ccc(Cl)cc2)n1CC | 1% | 2% | -26%[5.75 µM] | -18%
COC(=O)c1sc(N)c(C(=O)OC)c1CSc1nnnn1C | -1% | 3% | 9.3µM* | 10µM*
NC(=O)c1c(NC(=O)Cc2ccccc2)sc2c1CCN(Cc1ccccc1)C2 | 1% | -5% | ? | ?
COc1ccc(C2=Nn3c(nnc3-c3ccccc3OC)SC2)cc1OC | 1% | -4% | 3.7µM*! | 10µM*
COc1cccc(C2=NOC(C(=O)NCc3ccccc3)C2)c1 (configuration not stated) | -2% | -31% | 4.1µM* | -2%
CC1(C)S[C@@H]2[C@H](NC(=O)[C@@H](NC(=O)N3CCNC3=O)c3ccccc3)C(=O)N2[C@H]1C(=O)O | nt | nt | -8%[12.8 µM] | 0%[12.8 µM]
COc1ccc(-n2c(=O)c(CCC(=O)NCCc3ccccc3F)nc3ccccc32)cc1 | -4% | nt | ? | ?
Cc1ccc(O)c(C(=O)CC(=O)c2ccccc2Cl)c1 | -4% | -59% | 16% | 15µM*
CN1CCN(c2ccccc2NC(=O)c2ccc(-c3ccc(Br)cc3)o2)CC1 | -4% | 4% | 4% | 13µM*
CCn1c(SCC(=O)N2CCOCC2)nc2c([nH]c3ccccc32)c1=O | -1% | 4% | 13µM* | ?
CCOC(=O)c1c[nH]c2cc(OCC(C)C)c(OCC(C)C)cc2c1=O | nt | nt | 0.038µM* | 0.054µM*
COCCN(CCOC)S(=O)(=O)c1ccc(C(=O)Nc2nnc(C3CC3)o2)cc1 | 1% | -8% | nt | -11%
COc1ccc(C2=NOC(C(=O)NCc3ccccc3)C2)cc1 (configuration not stated) | -7% | 8% | 7.4µM* | ?
SMILES | SARS PLpro yeast | NS1 function inh | Pf growth 96h | Pf growth 48h
COC(=O)c1ccc(-n2c(C)cc(/C=N/Nc3nc(C)cc(=O)[nH]3)c2C)cc1 | 0% | 8% | 13µM* | 8.3µM*
CCN(CC)CCn1c(=N)n(CC(O)COc2ccccc2)c2ccccc21 (configuration not stated) | 0% | 1% | 2.3µM* | 3.3µM*
COc1ccc2c(c1)CCc1c(C(=O)N3CC4(C)CC3CC(C)(C)C4)noc1-2 (configuration not stated) | -31% | -58% | ? | 15µM*
COCCCN(Cc1ccco1)C(=O)CSc1nc2ncccc2[nH]1 | -1% | 9% | 13µM* | 3%
Cc1ccc(-c2nn(-c3ccccc3)c3[nH]c(=O)c(CNCCN(C)C)cc23)cc1 | -3% | -1% | -10% | 4.7µM*
O=C(COc1ccc2c3c(c(=O)oc2c1)CCC3)N[C@@H](Cc1ccccc1)C(=O)O | 8% | 4% | 47% | -1%
CCCN(CCC)CCN1C(=O)C2C(C(=O)Nc3cccc(SC)c3)C3C=CC2(O3)C1C(=O)NC1CCCCC1 (configuration not stated) | 4% | -5% | -28% | 3.7µM*
O=C1CC(/C=C/c2ccccc2)(C(=O)NC2CCCC2)N1c1ccc(S(=O)(=O)N2CCCC2)cc1 (configuration not stated) | 8% | 24% | 10% | -15%
COc1ccc(C2=NOC(Cn3nc(C(=O)NCc4ccc(C)cc4)cc3-c3ccccc3)C2)cc1 (configuration not stated) | -1% | nt | 10µM* | 10µM*
Cn1c(=O)c([N+](=O)[O-])c(N2CCN(Cc3ccc4c(c3)OCO4)CC2)c2ccccc21 | 0% | -5% | 12µM* | 12µM*
CN1C2CCC1CC(OC(=O)c1ccc(Cl)cc1)C2 (configuration not stated) | ? | 2% | 1% | ?
O=C(Nc1ccc(NC(=O)C2CCCCC2)nc1)c1cccs1 | 0% | -2% | 6% | ?
CCOC(=O)N1CCN(CC(O)COc2ccccc2C(C)(C)C)CC1 (configuration not stated) | -10% | -6% | 18% | -3%
Cc1nc(NC(=O)/C=C/c2ccccc2)n[nH]1 | -50% | -32% | ? | ?
CCOc1ccc(S(=O)(=O)n2cc(F)c(=O)[nH]c2=O)cc1[N+](=O)[O-] | -52% | -32% | ? | -16%
CC(=O)NC1=NN(C(C)=O)C(c2ccc(C)cc2)S1 (configuration not stated) | 1% | 8% | ? | 11%
Cc1cc(C)cc(N(C(=O)c2csnn2)C(C(=O)NC(C)(C)C)c2cccnc2)c1 (configuration not stated) | 0% | -2% | ? | -21%
O=C(CC1Sc2ccccc2NC1=O)Nc1cccnc1 (configuration not stated) | 5% | -4% | -15% | 11%
O=S(=O)(c1ccc(Br)cc1)c1cnc2ccccc2n1 | -1% | nt | 12µM* | ?
CC(=O)Nc1ccc(N2C(=O)CSC2c2ccccc2)cc1 (configuration not stated) | 0% | 2% | ? | -4%
COc1ccc(CC(C)Nc2cccc(SC)c2)cc1 (configuration not stated) | -10% | 5% | 8.3µM* | -2%
CN(c1ccccc1)S(=O)(=O)c1cccc(C(=O)NCCc2ccc(O)c(O)c2)c1 | 3% | 7% | ? | 13µM*
COc1ccccc1C(=O)Nc1ccc2nc(SCC(=O)N(C)C)sc2c1 | 9% | -14% | 12µM* | ?
C(=C1/CCCC2=C1Nc1ncnn1C2c1ccccc1)/c1ccccc1 (configuration not stated) | ? | ? | -9% | 12µM*
Cc1ccc(NC2=NCC(=O)N2C2CCCC2)cc1C | 1% | 2% | ? | 13%
Cc1ccc(CCNS(=O)(=O)c2ccc3c(c2)NC(=O)CCS3)cc1 | -3% | 9% | 13µM* | 8%

Source: PubChem
